FLuc counter: counter-screen for miR-21 project: firefly luciferase inhibitors or activators; purified FLuc, Km substrates, luminescence inhibition; P08659; 360,000 compounds, 6.9% hits; Potency, µM (series often up to 57.5 µM), without a hit: at the top dose activity change, negative = inhibition, actives largely listed as inhibitors; AID 588342;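 also: plate controls were vehicle for no effect and reference inhibitor for full effect; nearly all actives have a fitted effect of over 55% in size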
Target sequence (P08659 whole entry, looked up): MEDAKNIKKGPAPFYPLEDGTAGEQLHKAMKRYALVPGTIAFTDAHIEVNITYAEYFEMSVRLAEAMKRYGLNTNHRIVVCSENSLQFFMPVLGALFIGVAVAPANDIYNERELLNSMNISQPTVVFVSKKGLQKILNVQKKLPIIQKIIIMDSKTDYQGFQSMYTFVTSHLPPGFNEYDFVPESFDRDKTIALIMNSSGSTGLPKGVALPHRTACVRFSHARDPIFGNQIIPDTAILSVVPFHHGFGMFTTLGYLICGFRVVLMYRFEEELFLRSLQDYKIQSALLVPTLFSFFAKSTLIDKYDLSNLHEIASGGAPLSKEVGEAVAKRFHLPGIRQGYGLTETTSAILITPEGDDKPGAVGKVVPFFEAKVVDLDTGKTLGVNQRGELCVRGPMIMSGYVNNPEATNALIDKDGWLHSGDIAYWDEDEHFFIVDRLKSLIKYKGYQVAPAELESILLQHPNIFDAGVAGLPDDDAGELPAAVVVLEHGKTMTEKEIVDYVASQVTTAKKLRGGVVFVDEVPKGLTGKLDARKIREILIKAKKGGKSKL
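Biochemical qHTS of compounds, final roughly 60 µM downward over six points, against 10 nM purified firefly luciferase using Km concentrations of substrates (10 uM D-luciferin, 10 uM ATP) in Tris acetate pH 7.5 buffer; luminescence output.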
NPC1 prom act: activators of NPC1 promoter | AID 485313 | 320,000 compounds, 2.4% hits | Huh7 NPC1 promoter luciferase reporter, 24 h | Potency, µM (doses to about 9.22 µM), for inactives: at the top dose activation, actives largely listed as activators; also: % of control where 0% means no effect; nearly all actives have a fitted effect of over 60% in size
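Compounds in DMSO were transferred onto Huh7 NPC1-luciferase reporter cells pre-incubated 2 h; after 24 h at 37 °C, Amplite reagent was dispensed and luminescence recorded 10 min later.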
Rab9 promoter act: activates the Rab9 promoter. Potency, µM (top dose mostly 9.22 µM), for the others: at the highest dose activation, negative = inhibition, actives largely listed as activators. Huh7 Rab9 promoter-luciferase reporter, luminescence, 24 h. 320,000 compounds, 2.8% hits; also: % of control where 0% means no effect; nearly all actives have a fitted effect of over 60% in size
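Luminescence from Amplite-detected luciferase (10 minutes, ambient) reports Rab9 promoter activation. Before that, stable Rab9-luciferase Huh7 cells (1500/well, reduced-serum OP-MEM I plus 10% FBS) were exposed to compound for 24 hours at 37C.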
SMN2 splice enh: enhancers of SMN2 splice variant expression. HEK293 SMN2-luciferase splicing reporter, luminescence, 30-36 h. Potency, µM (highest dose often 46.1 µM), for inactives: top-dose activity change, positive = activation, usual class: activators. 210,000 compounds, 2.8% hits. AID 1458; also: % of control where 0% means no effect; nearly all actives have a fitted effect of over 55% in size
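HEK293 cells carry an SMN2 […]–luciferase reporter in which exon 7 inclusion puts luciferase in frame. Cells were plated 10-12 h before compound addition, then incubated 30-36 h at 37C. ONE-Glo luminescence was read; sodium butyrate at 4.5 mM final served as control.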
ELG1 genotoxic: induces genotoxicity in HEK293T cells with luciferase-tagged ELG1; HEK293T ELG1-luciferase reporter, luminescence, 16 h; Potency, µM (highest dose often 46 µM), for the others: at the highest dose activity change, positive = activation, actives largely listed as activators; 330,000 compounds, 1.3% hits; also: % of control where 0% means no effect; nearly all actives have a fitted effect of over 60% in size
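DMSO vehicle served as control against compound-treated ELG1-luciferase HEK293T cells; exposure lasted 16 hr at 37 °C and 5% CO2, followed by ONE-Glo luminescence detection after 30 min.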
Numbers without * were called inactive; ? = inconclusive; . = no result shown; [ ] = remark or other dose. Only some compounds are listed: those with a hit (about 7.4% of all), similar ones and a draw of the others. Calls follow the shape of the dose curve; as a rule, active = well fitted curve in the direction sought with a large enough effect; inconclusive = small, poorly fitted or top-dose-only effect, or another doubt; inactive = no such curve, though single readings can be large; an effect the other way counts as inactive or inconclusive. Potency is read from the fitted curve at half-maximal effect.

SMILES	FLuc counter	NPC1 prom act	Rab9 promoter act	SMN2 splice enh	ELG1 genotoxic
COc1cccc(NC(=O)c2cccc(Cl)c2)c1	3.4µM*	2.5µM*	2µM*	.	2.1µM*
Cc1cccc(N(C)S(=O)(=O)c2nnc(NC(=O)C(C)Oc3ccccc3)s2)c1 (stereo not given)	4.8µM*	.	.	.	.
Cn1c(=S)[nH]c2scc(-c3cccs3)c2c1=O	?	-12%	3%	12%	-6%
O=C(NCc1ccccc1Cl)c1ccc(Cn2c(SCc3ccccc3)nc3cccnc32)cc1	5.4µM*	.	.	.	.
Cc1ccc(OCC(=O)Nc2sc3c(c2C(N)=O)CCCC3)c(C(C)(C)C)c1	-7%	.	.	-1%	.
Cc1cccc(Cn2cc(SCC(=O)Nc3nccs3)c3ccccc32)c1	-13%	?	?	9%	4.1µM*
COc1ccc(-c2cc(C(=O)NC3CCCC3)no2)cc1OC	-3%	?	25%	2%	7%
CCOC(=O)C1CCN(C(=O)c2cc3cc(C)ccc3[nH]2)CC1	-15%	2.8µM*	3.2µM*	.	?
COc1ccc(-c2cn[nH]c2C)cc1	-9%	5%	-3%	.	-7%
CC1(C)Cc2nc3sc4c(=O)n(Cc5ccccc5)cnc4c3cc2CS1	-7%	-1%	14%	-40%	2%
COC(=O)c1ccc(NC(=O)c2cc[n+]([O-])cc2)cc1	-2%	-1%	0%	.	0%
COc1ccc(NC(=O)C2C3C=CC(C3)C2C(=O)O)cc1 (stereo not given)	-2%	1%	0%	.	-2%
CCOC(=O)N1CCC(NC(=O)c2ccc3c(c2)N=C(C)c2c(C)ccc(C)c2S3)CC1	2%	-23%	-29%	.	8%
CC(=NCC(=O)O)c1ccccc1	.	.	.	-3%[9.22 µM]	.
Cc1ccc(C)c(NC(=O)c2ccccc2O)c1	17µM*	4%	?	-3%	-12%
CCc1ccc(OCC(=O)O/N=C(\N)c2ccncc2)c(Br)c1	7.6µM*	3.2µM*	2µM*	.	?
O=C(NCc1ccco1)c1cccc(NC(=O)c2ccccc2)c1	-17%	-3%	3%	-40%	0%
Brc1ccc(CSc2nnc(-c3ccco3)o2)cc1	?	-1%	8%	13µM*	18%
CCOC(=O)N1CCc2c(sc3c2c(=O)n(-c2ccccc2)c(=O)n3CC(=O)Nc2ccc(OC)cc2OC)C1	0%	.	.	-4%	.
CC(=O)c1csc(Nc2ccccc2Cl)n1	19µM*	3.2µM*	2.8µM*	.	?
CS(=O)(=O)N1CCC2(CCCN(C(=O)Nc3cccc(C#N)c3)C2)CC1	.	.	.	-2%	.
Cc1c(C(=O)NCC(C)C)sc2nc(-c3ccc(F)cc3)cn12	-12%	?	2µM*	18%	?
COc1ccccc1/C=C/c1ccc2cccc(O)c2n1	4.8µM*	?	?	.	21µM*
COc1ccc(C2=NOC(CN3C(=O)c4ccccc4S3(=O)=O)C2)cc1 (stereo not given)	2.1µM*	1.3µM*	0.89µM*	?	?
COc1cccc(N/C=C/C(=O)c2ccc(C)cc2)c1	0.24µM*	0.45µM*	0.5µM*	.	1.5µM*
SMILES	FLuc counter	NPC1 prom act	Rab9 promoter act	SMN2 splice enh	ELG1 genotoxic
Cc1ccc(C(=O)COC(=O)C(C)N2C(=O)C3C4C=CC(C4)C3C2=O)cc1C (stereo not given)	13µM*	-3%	0%	.	2%
N#C/C(=C\c1ccc(-c2ccccc2)o1)C(=O)Nn1cnnc1	19µM*	-1%	-1%	-2%	1%
CCOc1ccccc1CNC(=O)c1cc2c(=O)n(Cc3cccnc3)ccc2nc1C	2%	.	.	.	.
O=S1(=O)CCO[C@H]2Cc3ccccc3[C@H]2N1Cc1ccc(F)cc1	1%	-1%	-2%	.	0%
Cc1ccc(NC(=O)CN(C)C(=O)CSc2nccn2C)cc1	.	.	.	.	0%
O=C(NCc1cccs1)c1ccc(CSc2nc3cccnc3n2Cc2ccccc2)cc1	-14%	.	.	.	.
C/C=C/C=C\C(=O)Nc1cccc(C2=NOC3(C2)C[C@@H](C(N)=O)N(C(=O)c2cc([N+](=O)[O-])cc([N+](=O)[O-])c2)C3)c1 (stereo not given in full)	3µM*	-1%	-7%	.	5%
O=C1ON=C(c2ccc(Cl)cc2)/C1=C/c1ccc(O)cc1	11µM*	-5%	-10%	0%	?
Cc1ccc(C(=O)Nc2ccc(C(=O)N/N=C/c3ccccn3)cc2)cc1	15µM*	27%	?	.	-29%
CCN=c1scc(-c2ccc(F)cc2)n1/N=C/c1ccccn1	9.5µM*	2.5µM*	3.2µM*	13µM*	10µM*
CCOC(=O)N1CCN(C(=O)CSCc2ccccc2)CC1	?	?	?	11µM*	17%
c1ccc(SCc2nc3ccccc3[nH]2)nc1	21µM*	?	?	6%	?
O=C1OC(c2ccccc2)=N/C1=C\C=C\c1ccco1	4.8µM*	-2%	1%	.	-1%
COc1ccc(/C=C2\SC(=S)N(CC(=O)N(C)C3CCS(=O)(=O)C3)C2=O)cc1 (stereo not given)	19µM*	13%	0%	.	4%
CC(C)OCCCNC1=C(Cl)C(=O)c2ccccc2C1=O	13µM*	14%	13%	.	4%
O=c1[nH]c2ccccc2nc1CCc1ccccc1	-9%	?	3.2µM*	?	?

Bioassay records deposited in PubChem BioAssay by National Center for Advancing Translational Sciences (NCATS).
